Source: PubChem (National Center for Advancing Translational Sciences (NCATS))
Vif-A3F inh: blocks the Vif interaction with APOBEC3F | Potency, µM (titrated, usually from 46.1 µM), for the others: at the highest dose activity, negative = active | HeLa A3F-eYFP + Vif (tagged APOBEC3F with the HIV-1 protein that degrades it), YFP fluorescence increase | actives 0.2% (n = 390,000); further: potency means the concentration at half of the fitted maximal effect; % of control where 0% means no effect; nearly all actives have a fitted effect of over 65% in size
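HeLa cells stably expressing A3F-eYFP plus Vif, plated and incubated overnight at 37 deg C, then exposed to compounds overnight at 37 deg C. Blocked degradation read as raised yellow fluorescence (Ex 488/Em 500-530).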
TSHR antag: human thyrotropin receptor antagonism. AID 504810. TSHR-expressing cells, TSH-stimulated cAMP HTRF, 2 h; hits give low values. activity change, negative = inhibition, % at 11.5 µM. actives 0.2% (n = 330,000);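 active means activity change below a set negative limit, meaning inhibition stronger than a set level, cut at about -70% in these data; inconclusive means activity change between two set negative limits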; further: on the % scale 0 is the no-effect control and ±100 the full control effect
Target sequence (P16473 whole entry, looked up): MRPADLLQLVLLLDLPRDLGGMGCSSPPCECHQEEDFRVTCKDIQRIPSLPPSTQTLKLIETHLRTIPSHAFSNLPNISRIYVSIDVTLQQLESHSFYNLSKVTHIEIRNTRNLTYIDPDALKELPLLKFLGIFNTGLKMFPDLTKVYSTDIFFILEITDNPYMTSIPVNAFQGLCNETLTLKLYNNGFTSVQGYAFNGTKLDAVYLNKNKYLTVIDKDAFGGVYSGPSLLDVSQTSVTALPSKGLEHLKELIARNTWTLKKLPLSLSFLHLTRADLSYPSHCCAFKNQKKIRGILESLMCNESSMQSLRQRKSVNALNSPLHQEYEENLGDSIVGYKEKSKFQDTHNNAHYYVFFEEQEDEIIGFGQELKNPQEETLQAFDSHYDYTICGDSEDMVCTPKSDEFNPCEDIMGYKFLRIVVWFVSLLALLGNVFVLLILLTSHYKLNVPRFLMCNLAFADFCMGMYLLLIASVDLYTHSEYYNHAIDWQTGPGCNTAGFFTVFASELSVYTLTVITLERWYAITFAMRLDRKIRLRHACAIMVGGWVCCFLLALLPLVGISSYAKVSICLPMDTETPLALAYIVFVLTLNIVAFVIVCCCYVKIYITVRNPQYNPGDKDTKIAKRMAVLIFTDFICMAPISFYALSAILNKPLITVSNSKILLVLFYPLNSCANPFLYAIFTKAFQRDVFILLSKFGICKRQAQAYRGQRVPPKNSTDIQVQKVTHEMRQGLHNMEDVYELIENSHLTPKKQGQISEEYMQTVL
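Read-out is FRET at 665 nm (cryptate excitation 337 nm) from a cryptate-tagged anti-cAMP antibody, competed by cell cAMP against cAMP-d2. Compounds are tested on freshly harvested TSHR cells challenged with 4nM TSH (EC80) for 2 hours at 37 deg C.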
VDR inh: blocks the human vitamin D receptor | P11473 | VDR-SRC2-3 peptide fluorescence polarization, 2 h | Potency, µM, inactives show max response, negative = inhibition, most hits filed as inhibitors | actives 0.93% (n = 400,000) | AID 504847; further: potency means the concentration at half of the fitted maximal effect; on the % scale 0 is the no-effect control and ±100 the full control effect
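FP read-out; VDR + SRC2-3 coactivator peptide; 23 nl compound by pintool; 2 h RT incubation; reagents held at 4 deg C, protected from light.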
Vif-APOBEC3G blk: blocks the Vif interaction with human APOBEC3G | Q9HC16 | HeLa A3G-eYFP + Vif (tagged APOBEC3G with the HIV-1 protein that degrades it), YFP fluorescence, overnight | Potency, µM (series often up to 46.1 µM), for the others: top-dose activity, negative = active, hits mostly inhibitors | actives 0.076% (n = 410,000); further: potency means the concentration at half of the fitted maximal effect; on the % scale 0 is the no-effect control and ±100 the full control effect; nearly all actives have a fitted effect of over 60% in size
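Read-out is eYFP fluorescence (Ex 488/Em 500-530) from Vif-expressing HeLa A3G-eYFP cells; more signal means A3G escaped Vif-mediated degradation. Cells plated overnight, compound pinned in, incubated overnight at 37 deg C.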
PLK1 PBD block: PLK1 (human) polo-box domain binding inhibition. P53350. Plk1 PBD binding of FITC phosphopeptide, fluorescence polarization. Potency, µM, without a hit: max response, negative = inhibition, hits mostly inhibitors. actives 2.8% (n = 360,000); further: potency means the concentration at half of the fitted maximal effect; series mostly up to about 57 µM; on the % scale 0 is the no-effect control and ±100 the full control effect; nearly all actives have a fitted effect of over 65% in size
* = called active by the depositor; ? = inconclusive; · = not tested or not shown. The list is not random: actives were taken first. Their share in the collection is about 3.1%. Unless noted, the call rests on the fitted dose curve; in most records, active means well fitted curve in the direction sought with a large enough effect; inconclusive means small, poorly fitted or top-dose-only effect, or another doubt; inactive means no such curve, though single readings can be large; an effect the other way counts as inactive or inconclusive.

SMILES | Vif-A3F inh | TSHR antag | VDR inh | Vif-APOBEC3G blk | PLK1 PBD block
CCn1cc(/C=C(\NC(=O)c2ccc(OC)c(OC)c2)C(=O)N2CCOCC2)c2ccccc21 | 0% | 14 | -25% | 1% | 27µM*
Cc1c(Cc2ccccc2)sc(/N=C/c2c(O)ccc3ccccc23)c1C(N)=O | 8.9µM* | -2 | -26% | -28% | ?
O=C(O)COc1ccc2ccccc2c1 | · | · | 4% | · | ·
COCCCN1CC23C=CC(O2)C(C(=O)O)C3C1=O (stereo not drawn) | 5% | 15 | ? | 5% | 27µM*
O=C(O)c1ccc(CSc2nnc(-c3ccncc3)n2-c2ccc(Br)cc2)cc1 | 2% | -18 | 3% | 1% | -10%
Cc1cc(O)ccc1Nc1nc(-c2cccs2)cs1 | 0% | 3 | 0% | -11% | -27%
CC1=C/C(=N\N=C2\NC(=O)C(CC(=O)Nc3ccccc3)S2)CC(C)(C)C1 (stereo not drawn) | -1% | -8 | -17% | 0% | 24µM*
CC(C)C[C@@H](CC(=O)N[C@H](CC(=O)N[C@@H]1CCCC[C@H]1C(=O)N[C@H](CC(=O)N[C@@H](CCC(=O)O)CC(=O)O)CC(C)C)C(C)C)NC(=O)[C@@H]1CNCC[C@H]1N | · | · | -2% | · | ·
CCSc1nc(-c2ccccc2)c(C#N)c(=O)[nH]1 | 1% | -11 | -3% | -2% | -5%
Cc1oc(/N=C/c2ccccc2)c(C#N)c1C | 3% | 11 | -6% | 1% | -12%
CN(C)CC1CCn2c(c(C3=C(c4cn(C)c5ccccc45)C(=O)NC3=O)c3ccccc32)C1 (stereo not drawn) | · | · | 1% | · | ·
CCCCCCn1c(SCC(=O)OC)nc2c1c(=O)[nH]c(=O)n2C | 5% | 0 | 22µM* | -2% | 5.3µM*
Cc1nc2scc(C)n2c(=O)c1S(=O)(=O)Nc1ccc(N2CCOCC2)c(Cl)c1 | -13% | -19 | -24% | 3% | 27µM*
COc1ccc(-c2nc3cnc(Oc4cccc(Cl)c4)nc3n(CCC#N)c2=O)cc1 | · | · | 2% | · | ·
COc1cc(N(C)C)cc(CN(C)CCc2ccc([N+](=O)[O-])cc2)c1O | · | · | 2.5µM* | · | ·
O=C(Cn1nnc2ccccc2c1=O)N[C@H](C(=O)O)c1ccccc1 | 6% | -2 | -19% | 1% | 30µM*
Cc1ccc(NC(=S)Nn2cnnc2)cc1 | -6% | 7 | -18% | 0% | 11µM*
COC(=O)c1ccc(N(C(=O)CNC(=O)c2ccco2)C(C(=O)NC2CCCC2)c2ccco2)cc1 (stereo not drawn) | -1% | -1 | -16% | 0% | 27µM*
COc1ccccc1-c1noc(-c2ccc(NCc3ccco3)c([N+](=O)[O-])c2)n1 | ? | · | 4% | -5% | ·
Cc1cccc(C(=O)Nc2cccc(C(=O)N/N=C/c3cccc(C)n3)c2)c1 | -14% | -2 | 5% | -8% | -11%
O=C(COc1ccccc1C(=O)Nc1ccccc1)Nc1cccc(Br)c1 | · | · | · | -1% | ·
C=CCOC(=O)C(=O)/C=C/c1ccc2c(c1)Cc1ccccc1-2 | -4% | -5 | 22µM* | -7% | ?
O=C(/C=C/c1ccccc1)NC(NC(=S)Nc1ccc(Cl)cc1)C(Cl)(Cl)Cl (stereo not drawn) | -3% | -26 | ? | 0% | 27µM*
COc1ccc(SCCc2ccncc2)cc1 | -29% | -4 | -8% | -3% | -27%
O=C(COc1ccc2ccccc2c1)N/N=C/c1ccccn1 | 13% | 9 | -18% | -4% | 19µM*
SMILES | Vif-A3F inh | TSHR antag | VDR inh | Vif-APOBEC3G blk | PLK1 PBD block
COc1cc(/C=C2\C(C)=C(C#N)c3nc(N)c(C#N)c(C)c32)ccc1OCC(=O)O | -1% | -9 | -19% | 4% | 27µM*
COc1ccc(N2C(N)=C(C#N)C(c3cc(CN4CCOCC4)cs3)C3=C2CCCC3=O)cc1 (stereo not drawn) | -1% | · | 10% | -4% | ·
CC1C/C(=C/c2ccccn2)C(=O)/C(=C/c2ccccn2)C1 (stereo not drawn) | 8% | -1 | 28µM* | ? | ?
CC(=O)c1cc(C(=O)Nc2cc(C)cc(C)c2)c2ccccn12 | -2% | · | -7% | 0% | ·
Cc1c(Cl)cccc1NC(=O)CSc1nc(=O)n(Cc2ccncc2)c2c1CCC2 | 1% | · | 3% | -1% | ·
CCOc1ccccc1Nc1nc(N)nc(CSc2nccc(C)n2)n1 | 8% | 5 | -8% | -1% | -3%
CCOc1ccc(NC(=O)CN2CCN(CC(=O)c3ccc(OC)c(OC)c3)CC2)cc1 | 0% | 2 | -29% | 0% | 19µM*
O=C(O)CC1S/C(=N/N=C/c2ccccn2)NC1=O (stereo not drawn) | 0% | 0 | -5% | -4% | -6%
CC1=CC(C)(C)Nc2ccc(OC(=O)CCN3C(=O)c4ccccc4C3=O)cc21 | ? | -8 | -8% | 11µM* | -6%
CC1=C(c2ccc(Cl)cc2)[N+](=O)C(C)(C)N1[O-] | -4% | -4 | -7% | 3% | 12µM*
O=C(O)c1cccc(-n2cccc2/C=C\[N+](=O)[O-])c1 | 0% | 14 | ? | 0% | 27µM*
O=C(CSc1nnnn1-c1cccc2c1CCCC2)N1CCCC1 | -1% | 25 | -18% | 8% | 4.7µM*
COc1ccc(-n2c(=O)c(-c3ccc(Cl)cc3)nc3cnc(N4CCOCC4)nc32)cc1 | · | · | 40µM* | · | ·
CC12CCC=CC1C(c1cccc([N+](=O)[O-])c1)N(Cc1ccccc1)C2=O (stereo not drawn) | · | · | -10% | -1% | ·
Cc1ccc(Sc2ccc(N3CCC(C(=O)Nc4ccc(C)c(F)c4)CC3)nn2)cc1 | 2% | · | -4% | 0% | ·
N[C@H](C(=O)O)[C@H](Cc1ccccc1)C(=O)O | · | -15 | 6% | · | ·
C[C@@]12C=Cc3occc3C1CC[C@@]13C[C@@H](CCC12)[C@@](O)(CO)C3 (stereo partly drawn) | · | · | 40µM* | · | ·
COC(=O)C1(C(=O)OC)Cc2conc2[C@H]1c1ccccc1 | · | · | 0% | · | ·
OC(C[n+]1c(Cl)ccc2ccccc21)c1ccccc1 (stereo not drawn) | · | · | · | 2% | ·
O=C(NCCCc1cnc[nH]1)NCCCN(Cc1ccc(Cl)cc1)c1ccc(Br)cn1 | · | · | 1% | -28% | ·
COC(=O)Cc1ccc(NC(=S)N2CCCC(CO)C2)cc1 (stereo not drawn) | 6% | 5 | -5% | -3% | ?
CC(C)/C=C(/C(=O)c1ccc(Cl)cc1Cl)n1cncn1 | -1% | -6 | ? | -10% | -26%
Cc1ccc(CNC(=O)Cn2cc(C(=O)c3ccc(Cl)cc3)c(=O)c3ccc(C)nc32)cc1 | 13µM* | · | 2% | -17% | ·
O=C(NCc1ccccc1)c1nc(S(=O)(=O)Cc2ccccc2)ncc1Cl | 5% | -36 | ? | ? | ?
CC(=O)c1ccc(N2CCN(C(=O)C3CCN(S(=O)(=O)c4ccc(Br)s4)CC3)CC2)cc1 | 2% | · | -3% | 2% | ·
COc1ccc(OC)c(CCNC(=O)CCc2nnc3ccc(N4CCOCC4)nn23)c1 | -6% | -4 | -20% | 1% | 30µM*
